In all, about 5,500 compounds went through this assay and about 2,000 (36%) were called active. Not shown: some 18% with an inconclusive outcome. The list shows a part of the results. A number with no mark means an inactive call. No stated cut-off is given here; in the data, active means normalized growth mostly below about 0.91 (no sharp cut-off); inconclusive means no clear call, values can overlap the other calls; inactive means mostly above about 0.92.
Experiment: chemical genetic growth profiling, strain panel (AID 1159580);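 further: tested at 20 µM; growth read once vehicle control cultures reached saturation at 30 °C; 1 = growth at the plate median or of vehicle wells; lower values mean less growth of the strain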
Conditions: S. cerevisiae deletion strains, growth OD
[1] = locus YDL101C, strain DUN1, hits give low values
[2] = locus YHR030C, strain SLT2, hits give low values

COc1ccc2c(c1)CCc1sc(NC(=O)c3ccco3)nc1-2
normalized growth (locus YAR019C, strain CDC15, hits give low values): 0.957 | normalized growth (locus YBL105C, strain PKC1, hits give low values): 0.961 | normalized growth (locus YBR135W, strain CKS1, hits give low values): 0.953 | normalized growth (locus YBR136W, strain MEC1, hits give low values): 0.969 | normalized growth (locus YBR160W, strain CDC28, hits give low values): 0.965 | normalized growth (locus YDL017W, strain CDC7, hits give low values): 0.971 | normalized growth (locus YDL028C, strain MPS1, hits give low values): 0.971 | normalized growth [1]: 0.993 | normalized growth (locus YDL108W, strain KIN28, hits give low values): 0.947 | normalized growth (locus YDL132W, strain cdc53, hits give low values): 0.97 | normalized growth (locus YDL214C, strain PRR2, hits give low values): 0.901 | normalized growth (locus YDR052C, strain DBF4, hits give low values): 0.969 | normalized growth (locus YDR054C, strain cdc34, hits give low values): 0.955 | normalized growth (locus YDR226W, strain ADK1, hits give low values): 0.957 | normalized growth (locus YDR477W, strain SNF1, hits give low values): 0.889 | normalized growth (locus YER123W, strain YCK3, hits give low values): 0.858 | normalized growth (locus YER133W, strain GLC7, hits give low values): 0.872 | normalized growth (locus YFL009W, strain cdc4, hits give low values): 0.963 | normalized growth (locus YFL029C, strain CAK1, hits give low values): 0.959 | normalized growth (locus YFR003C, strain YPI1, hits give low values): 0.964 | normalized growth (locus YFR019W, strain FAB1, hits give low values): 0.996 | normalized growth (locus YFR028C, strain CDC14, hits give low values): 0.95 | normalized growth (locus YGR040W, strain KSS1, hits give low values): 0.872 | normalized growth (locus YGR052W, strain FMP48, hits give low values): 0.94 | normalized growth (locus YGR092W, strain DBF2, hits give low values): 0.803 | normalized growth [2]: 0.757 (active) | normalized growth (locus YHR079C, strain IRE1, hits give low values): 0.952 | normalized growth (locus YHR082C, strain KSP1, hits give low values): 0.918 | normalized growth (locus YHR205W, strain SCH9, hits give low values): 0.921 | normalized growth (locus YIL147C, strain SLN1, hits give low values): 0.957 | normalized growth (locus YJL095W, strain BCK1, hits give low values): 0.895 | normalized growth (locus YJL128C, strain PBS2, hits give low values): 0.934 | normalized growth (locus YJL157C, strain FAR1, hits give low values): 0.889 | normalized growth (locus YJR016C, strain ILV3, hits give low values): 0.961 | normalized growth (locus YJR066W, strain TOR1 (second series), hits give low values): 0.872 | normalized growth (locus YJR066W, strain TOR1, hits give low values): 0.924 | normalized growth (locus YKL048C, strain ELM1, hits give low values): 0.959 | normalized growth (locus YKL067W, strain YNK1, hits give low values): 0.92 | normalized growth (locus YKL101W, strain HSL1, hits give low values): 0.941 | normalized growth (locus YKL193C, strain SDS22, hits give low values): 0.95 | normalized growth (locus YKL203C, strain TOR2, hits give low values): 0.951 | normalized growth (locus YLR113W, strain HOG1, hits give low values): 0.823 (active) | normalized growth (locus YLR133W, strain CKI1, hits give low values): 0.93 | normalized growth (locus YLR403W, strain SFP1, hits give low values): 0.915 | normalized growth (locus YML070W, strain DAK1, hits give low values): 0.88 | normalized growth (locus YMR001C, strain CDC5, hits give low values): 0.946 | normalized growth (locus YMR205C, strain PFK2 (second series), hits give low values): 0.927 | normalized growth (locus YMR277W, strain FCP1, hits give low values): 0.954 | normalized growth (locus YNL006W, strain LST8, hits give low values): 0.967 | normalized growth (locus YNL020C, strain ARK1, hits give low values): 0.928 | normalized growth (locus YNL161W, strain CBK1, hits give low values): 0.96 | normalized growth (locus YNL183C, strain NPR1, hits give low values): 0.938 | normalized growth (locus YNL207W, strain RIO2, hits give low values): 0.96 | normalized growth (locus YNL222W, strain SSU72, hits give low values): 0.957 | normalized growth (locus YNL307C, strain MCK1 (second series), hits give low values): 0.94 | normalized growth (locus YOL078W, strain AVO1, hits give low values): 0.961 | normalized growth (locus YOL136C, strain PFK27, hits give low values): 0.882 | normalized growth (locus YOR061W, strain CKA2, hits give low values): 0.887 | normalized growth (locus YOR119C, strain RIO1, hits give low values): 0.865 | normalized growth (locus YOR231W, strain MKK1, hits give low values): 0.932 | normalized growth (locus YOR329C, strain SCD5, hits give low values): 0.969 | normalized growth (locus YPL031C, strain PHO85, hits give low values): 0.828 | normalized growth (locus YPL153C, strain RAD53, hits give low values): 0.845 | normalized growth (locus YPL204W, strain HRR25, hits give low values): 0.896 | normalized growth (locus YPL209C, strain IPL1, hits give low values): 0.968 | normalized growth (locus YPL256C, strain CLN2, hits give low values): 0.918 | normalized growth (locus YPR025C, strain CCL1, hits give low values): 0.953 | normalized growth (locus YPR106W, strain ISR1, hits give low values): 0.969 | normalized growth (locus YPR111W, strain DBF20, hits give low values): 0.967 | normalized growth (strain NNK1, hits give low values): 0.973 | normalized growth (strain TSCII, hits give low values): 0.959

COc1ccc(C(=O)c2sc(Nc3ccccc3)nc2-c2ccccc2)cc1
normalized growth (locus YAL013W, strain DEP1, hits give low values): 0.999 | normalized growth (locus YBR229C, strain ROT2, hits give low values): 0.979 | normalized growth (locus YCL061C, strain MRC1, hits give low values): 1 | normalized growth [1]: 1 | normalized growth (locus YDR150W, strain NUM1, hits give low values): 1.01 | normalized growth (locus YEL061C, strain CIN8, hits give low values): 0.96 | normalized growth (locus YGR078C, strain PAC10, hits give low values): 0.994 | normalized growth [2]: 0.907 | normalized growth (locus YHR087W, strain rtc3, hits give low values): 0.958 | normalized growth (locus YJR043C, strain POL32, hits give low values): 0.988 | normalized growth (locus YJR075W, strain HOC1, hits give low values): 0.975 | normalized growth (locus YKL190W, strain CNB1, hits give low values): 0.997 | normalized growth (locus YLR039C, strain RIC1, hits give low values): 0.825 | normalized growth (locus YLR058C, strain SHM2 (second series), hits give low values): 1.02 | normalized growth (locus YLR085C, strain ARP6, hits give low values): 0.853 | normalized growth (locus YLR262C, strain YPT6, hits give low values): 0.993 | normalized growth (locus YML094W, strain GIM5, hits give low values): 0.927 | normalized growth (locus YMR219W, strain ESC1, hits give low values): 0.976 | normalized growth (locus YMR263W, strain SAP30, hits give low values): 0.971 | normalized growth (locus YMR307W, strain GAS1, hits give low values): 0.925 | normalized growth (locus YNL153C, strain GIM3, hits give low values): 1.03 | normalized growth (locus YNL298W, strain CLA4 (second series), hits give low values): 0.953 | normalized growth (locus YNL322C, strain KRE1, hits give low values): 0.989 | normalized growth (locus YNR030W, strain Alg12, hits give low values): 0.913 | normalized growth (locus YOL006C, strain TOP1, hits give low values): 0.893 | normalized growth (locus YPL055C, strain LGE1, hits give low values): 0.916 | normalized growth (locus YPL241C, strain CIN2, hits give low values): 0.898 | normalized growth (locus YPR135W, strain CTF4, hits give low values): 0.857
